Screening data as filed in PubChem.
HCMV antiviral – qHTS Assay for inhibitors of the human cytomegalovirus (HCMV); HFF cells, HCMV-luciferase reporter, 72 h; active compounds read low; activity change, negative = inhibition, % at 57.5 µM; hit rate 4.5% among 410,000; AID 1259415, 2018; in the data active = activity change below about -60%; inconclusive = no clear call, values can overlap the other calls; inactive = above about -39%
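Steps: HFFs plated, 16 h 37C; compounds added; HCMV-luciferase added to MOI 1 PFU/cell; 72 h 37C; OneGlo reagent, 5 min room temperature; luminescence read, normalized to controls.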
HCV inh – qHTS Assay for Inhibitors of Hepatitis C Virus (HCV); Huh7.5.1 HCVcc-Cre infection, luciferase reporter, 44 h; Potency, µM (titrated, usually from 41.8 µM), inactives show at the top dose activity change, negative = inhibition, most hits filed as inhibitors; hit rate 3.4% among 340,000; also: potency is read from the fitted curve at half-maximal effect
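1,000 cells/well; 4 h culture; + compound; + HCVcc-Cre (~0.5 moi); 44 h; luciferase substrate, RT 15 min; read 15 sec.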
Pf growth 96h – Primary qHTS for delayed death inhibitors of the malarial parasite plastid, 96 hour incubation | P. falciparum luciferase reporter growth, 96 h | Potency, µM (series often up to 28.7 µM), without a hit: top-dose activity change, negative = inhibition, actives largely listed as inhibitors | hit rate 6.9% among 320,000 | AID 504834, 2011; also: potency is read from the fitted curve at half-maximal effect
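Readout is luminescence from an integrated firefly luciferase in P. falciparum. Red cells, 2% hematocrit and 0.05% parasitemia final, were cultured with compound through two parasite generations (96 hours) at 37 C, 5% CO2.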
Pf growth 48h – Primary qHTS for delayed death inhibitors of the malarial parasite plastid, 48 hour incubation. Potency, µM (series often up to 28.7 µM), inactives show at the highest dose activity change, negative = inhibition, actives largely listed as inhibitors. P. falciparum luciferase growth in erythrocytes, 48 h. hit rate 5.9% among 310,000; also: potency is read from the fitted curve at half-maximal effect
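Cell-based growth assay: transgenic P. falciparum expressing firefly luciferase, cultured in red cells within RPMI 1640 containing 0.5% w/v Albumax, 24 mM bicarbonate and gentamycin. A drop in luciferase activity indicates inhibition.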
Active calls of the source: *; ? = inconclusive; . = no result given; [ ] = another dose, or the depositor's remark. Only some compounds are listed: those with a hit (about 13% of all), similar ones and a draw of the others. Unless noted, calls follow the shape of the dose curve; as a rule, active = well fitted inhibition curve with a large enough effect; inconclusive = small, poorly fitted or top-dose-only effect, or another doubt; inactive = no such curve, though single readings can be large or run the other way. % is scaled to controls: 0 for no effect and ±100 for the full control effect.

SMILES | HCMV antiviral | HCV inh | Pf growth 96h | Pf growth 48h
COc1ccc(NC(=O)CSC2=C(C#N)C(c3ccco3)C3=C(CCCC3=O)N2)c(OC)c1 (stereo not drawn) | 15.4 | ? | . | .
Cc1ccc(C)c(CSCc2nc3ccccc3[nH]2)c1 | -73.2* | ? | ? | ?
CC(C)=CCN1CCN(Cc2cccn2-c2nccs2)CC1CCO (stereo not drawn) | -20.1 | -5.6% | 10.4µM* | -11.6%
C=CCOc1ccccc1OC[C@H](O)CNC(C)C | . | . | ? | -25.3%[12.8 µM]
COc1ccc(-c2nc3n(c(=O)c2C#N)CCS3)cc1 | -12.8 | -12.4% | 11.7% | 38.8%
COc1ccccc1-n1c(C)cc(SC)c(C(C)=O)c1=S | 34.8 | -6.1% | ? | .
CC(Sc1nc2cc([N+](=O)[O-])ccc2n1-c1cccc(C(F)(F)F)c1)C(=O)NC(N)=O (stereo not drawn) | -23.1 | -3.0% | 0.657µM* | 0.586µM*
Cc1ccc(CNC(=O)c2ccc3nc4[nH]c5ccccc5c4nc3c2)cc1 | -101.9* | 4.0% | -2.0% | ?
CCc1ccc(C(=O)c2cn(CC(=O)Nc3cccc(C)c3C)c3nc(C)ccc3c2=O)cc1 | 10.8 | . | . | .
COc1cccc(-c2c(C(=O)N/N=C/c3ccc(C)s3)nnn2-c2nonc2N)c1 | -9.9 | 12.1% | 4.15µM* | 10.4µM*
CC(=O)c1c(C)oc2ccc(O)c(CN3CCOCC3)c12 | 23.4 | 9.1% | 7.38µM* | .
CCn1cc2nc(SCC(=O)Nc3cccc(Cl)c3C)n(Cc3ccc(Cl)cc3)c(=O)c2n1 | -21.2 | . | . | .
CCCCOc1cc(C(=O)NCCN(CC)CC)c2ccccc2n1 | -27.2 | 3.0%[8.37 µM] | 10.4µM* | 13.1µM*
O=C(c1ccc(Br)cc1)N(Cc1nc2ccccc2c(=O)[nH]1)C1CCCC1 | -62.4* | ? | -1.4% | ?
CCc1nc2ccc(C(=O)N(C)C(C)C)cn2c1N(CC)Cc1cccc(Br)c1 | -7.6 | . | . | .
CCN1CCN(c2ccc(S(=O)(=O)N3CCOCC3)cc2NC(=O)c2ccc(OCC(C)C)cc2)CC1 | -20.1 | ? | . | .
c1ccc(C(c2cccs2)c2c[nH]c3ccccc23)cc1 (stereo not drawn) | -66.5* | . | . | .
CCOC(=O)C1=C(Cc2ccc(OC)cc2)C(=O)c2ccccc2C1=O | . | ? | . | 4.65µM*
O=C1Nc2ccc(Br)cc2C1(O)c1ccccc1 (stereo not drawn) | 2.5 | 2.5% | ? | 6.57µM*
COc1ccccc1NC(=O)c1cccc(S(=O)(=O)N2CCN(Cc3ccccc3)CC2)c1 | -8.2 | 10µM* | 11.7µM* | ?
CCOC(=O)c1ccc(NC(=O)c2sc3nc4n(c(=O)c3c2C)CCC4)cc1 | -8.2 | ? | 14.7µM* | ?
O=C1C=C(c2ccc(Cl)cc2)OC2(CCCC2)O1 | 43.5 | ? | 13.1µM* | ?
Cc1cccc(N(Cc2ccccc2)C(=O)CCl)c1 | -115.9* | 3.98µM* | ? | ?
CN(C)CC(O)COC(c1ccc(Cl)cc1)c1ccc(Cl)cc1 (stereo not drawn) | ? | 3.16µM* | ? | ?
C=CCOc1ccc(Br)cc1/C=C1/SC(=Nc2ccc(C(=O)O)cc2)NC1=O | -14.8 | 7.3% | ? | -24.4%
SMILES | HCMV antiviral | HCV inh | Pf growth 96h | Pf growth 48h
Cc1cccc(N(Cc2ccccc2)C(=O)CSC(C)C(=O)Nc2cc(C)on2)c1 (stereo not drawn) | -28.5 | 8.3% | 10.4µM* | ?
COc1cc2nc(CN3CCN(S(=O)(=O)c4ccccc4)CC3)[nH]c(=O)c2cc1OC | ? | 13.2% | ? | ?
CCCCOc1ccc(OC(=O)c2sc3ncn(Cc4cccc(F)c4)c(=O)c3c2C)cc1 | 9.9 | . | . | .
Cc1cc(C)cc(NC(=O)CN2C(=O)c3ccccc3Sc3ncccc32)c1 | 22.1 | . | . | .
Cc1cc(C(C)(C)C)ccc1OCCCCN1CCCC1 | -29.9 | 22.4µM* | 3.2% | ?
COc1cc(-c2ccc3c(=O)c4ccccc4n(C)c3c2)cc(OC)c1OC | 114.1 | ? | 4.65µM* | ?
COc1ccc(Sc2cccc(Cl)c2)c(C(=O)O)c1 | -6.0 | . | . | .
COC(=O)[C@@]1(Cc2ccc(F)cc2)[C@H]2c3cc(C(=O)N4CCCC4)n(CCc4ccccn4)c3C[C@H]2CN1C(=O)c1ccccc1 | ? | 20.6% | 2.08µM* | 3.29µM*
COCCn1c(C(=O)N2CCCC2)cc2c1C[C@H]1CN(C(=O)c3ccccc3)[C@@](Cc3ccc(F)cc3)(C(=O)OC)[C@@H]21 | -3.4 | -0.3%[8.37 µM] | 4.65µM* | 1.65µM*
CCOCCCn1c(=N)c(C(=O)NCc2ccc3c(c2)OCO3)cc2c(=O)n3cccc(C)c3nc21 | ? | 0.9% | 11.7% | 1.04µM*
Cc1cccc(CC(=O)NC2CC(=O)N(c3ccccc3)C2)c1 (stereo not drawn) | -5.7 | . | . | .
NC(=O)N=Nc1c(O)[nH]c2ccc([N+](=O)[O-])cc12 | -19.6 | 5.4% | -19.8% | 7.9%
CC1=NN(/C(=N\c2nnc(C)s2)Nc2ccc(C(C)(C)C)cc2)[C@H](c2ccc(C)cc2)S1 | 26.3 | -5.3% | 6.57µM* | 4.15µM*
COc1cccc(/C=C2/Sc3ccc(C(=O)NC4CC4)cc3NC2=O)c1 | 5.0 | . | . | .
N#Cc1nc(Cc2cccc3ccccc23)oc1NCC1CCCO1 (stereo not drawn) | 61.6 | . | 7.38µM* | .
Cc1ccc2c(c1)c(=O)c(C(=O)c1ccccc1)cn2Cc1ccccc1F | -23.2 | . | . | .
O=C(NCCn1cc(SCc2ccccc2F)c2ccccc21)c1c(F)cccc1F | 16.6 | ? | 0.0% | 4.8%
CC(N)C(=O)NCC(=O)NC1CSSCC(C(=O)O)NC(=O)C(CO)NC(=O)C(C(C)O)NC(=O)C(Cc2ccccc2)NC(=O)C(C(C)O)NC(=O)C(CCCCN)NC(=O)C(Cc2c[nH]c3ccccc23)NC(=O)C(Cc2ccccc2)NC(=O)C(Cc2ccccc2)NC(=O)C(CC(N)=O)NC(=O)C(CCCCN)NC1=O (stereo not drawn) | . | . | ? | 1.0%
Cc1cc(/C=N/NC(=O)c2cccc(F)c2)c(C)n1-c1ccccc1 | -17.6 | ? | ? | 218.9%
O=C(O)C1CCCN(S(=O)(=O)Cc2ccccc2)C1 (stereo not drawn) | -5.3 | 14.1% | 2.33µM* | 38.0%
CS(=O)(=O)c1ccc2nc(NC(=O)CCC(=O)c3cccs3)sc2c1 | 32.6 | -0.3% | 11.7µM* | ?
COC(=O)C1=CC(=O)N2CCN=C2S1 | 1.4 | . | . | .
